Shown are actives, neighbours in structure and some others; about 2.8% of the full set was active somewhere.
PAFAH1B3 FP inh: PAFAH1B3 enzyme inhibitors, primary screen, biochemical, fluorescence polarization, human; 340,000 tested, 0.28% active; inhibition, % at 3.39 µM; Platelet-activating factor acetylhydrolase IB subunit alpha1 (Homo sapiens), Q15102; recombinant PAFAH1B3, FP-rhodamine probe;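 active means inhibition above the screen-wide average of all tested compounds plus 3 SD, cut at about 25% in these data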;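 further: 0% = enzyme with DMSO only and 100% = wells lacking PAFAH1B3 protein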
Target sequence (Q15102 whole entry, looked up): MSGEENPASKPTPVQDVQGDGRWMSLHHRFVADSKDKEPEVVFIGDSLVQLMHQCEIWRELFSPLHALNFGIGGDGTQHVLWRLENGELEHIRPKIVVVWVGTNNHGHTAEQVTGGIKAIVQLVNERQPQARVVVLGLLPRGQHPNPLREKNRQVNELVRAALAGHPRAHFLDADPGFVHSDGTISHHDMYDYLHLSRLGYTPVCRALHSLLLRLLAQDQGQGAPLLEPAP
pPAFAH FP inh: pPAFAH enzyme inhibitors, primary screen, biochemical, fluorescence polarization, human; Platelet-activating factor acetylhydrolase (Homo sapiens), Q13093; recombinant pPAFAH, FP-rhodamine probe fluorescence polarization; inhibition, % at 3.39 µM; 330,000 tested, 1.5% active;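 active means inhibition above the mean inhibition across the screen plus 3 SD, cut at about 25% in these data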;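 further: inhibitors block binding of the rhodamine activity-based probe so polarization drops; 0% = enzyme with DMSO and 100% = wells lacking pPAFAH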
DAGLB inh: DAGLB lipase inhibitors, primary screen, biochemical, fluorescence, HTS; 340,000 tested, 0.059% active; HEK293T DAGLB membrane lysate, EnzChek fluorogenic substrate; inhibition, % at 5.17 µM; Diacylglycerol lipase-beta (Homo sapiens), Q8NCG7; in the data active means inhibition above about 34%;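 further: 0% = enzyme with vehicle and 100% = wells lacking enzyme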
PAFAH2 FP inh: PAFAH2 enzyme inhibitors, primary screen, biochemical, fluorescence polarization, human; recombinant PAFAH2, FP-rhodamine activity probe; inhibition, % at 3.39 µM; 340,000 tested, 0.99% active;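 active means inhibition above the mean over all tested compounds plus 3 SD, cut at about 30% in these data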;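 further: inhibitors block probe labeling of enzyme so polarization drops; 0% = enzyme with DMSO and 100% = wells lacking PAFAH2 protein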
PAFAH1B2 FP inh: PAFAH1B2 enzyme inhibitors, primary screen, biochemical, fluorescence polarization, human; inhibition, % at 3.39 µM; recombinant PAFAH1B2, FP-rhodamine activity probe; Platelet-activating factor acetylhydrolase IB subunit alpha2 (Homo sapiens), P68402; AID 492953, 2010; 340,000 tested, 1.2% active;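 active means inhibition above the mean of all tested compounds plus 3 SD, cut at about 24% in these data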;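 further: 0% = enzyme with DMSO and 100% = wells lacking PAFAH1B2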
HTRA1 inh: HTRA1 serine protease inhibitors, primary screen, biochemical, fluorescence polarization, HTS. Q92743. recombinant HTRA1, FP-rhodamine activity-based probe. inhibition, % at 5.96 µM. 340,000 tested, 0.5% active; in the data active means inhibition above about 36%;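 further: 0% = enzyme with DMSO and 100% = wells lacking enzyme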
Target sequence (Q92743 whole entry, looked up): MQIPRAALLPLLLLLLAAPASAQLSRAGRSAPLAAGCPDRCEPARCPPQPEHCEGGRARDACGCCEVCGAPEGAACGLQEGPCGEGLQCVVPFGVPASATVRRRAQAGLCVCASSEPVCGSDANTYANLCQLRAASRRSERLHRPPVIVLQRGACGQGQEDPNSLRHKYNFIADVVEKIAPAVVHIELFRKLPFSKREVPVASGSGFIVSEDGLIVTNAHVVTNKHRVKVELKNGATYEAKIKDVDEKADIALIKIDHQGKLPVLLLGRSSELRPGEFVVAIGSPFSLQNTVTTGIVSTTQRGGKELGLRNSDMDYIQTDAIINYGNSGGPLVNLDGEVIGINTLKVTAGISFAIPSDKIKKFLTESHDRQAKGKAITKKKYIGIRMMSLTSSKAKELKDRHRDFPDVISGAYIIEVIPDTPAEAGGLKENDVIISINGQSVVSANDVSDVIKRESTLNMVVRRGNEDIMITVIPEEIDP
PAFAH1B3 conf FP: PAFAH1B3 enzyme inhibitors, confirmation, biochemical, fluorescence polarization, human; shares compounds with PAFAH1B3 FP inh; recombinant PAFAH1B3, FP-Rh activity-based probe; inhibition, % at 3.39 µM; 390 tested, 30% active; AID 493032, 2011;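 active means average inhibition over triplicate runs above the hit cutoff set in the earlier primary screen, cut at about 25% in these data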;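 further: 0% = enzyme with DMSO and 100% = wells lacking PAFAH1B3 protein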
DAGLB confirm: DAGLB lipase inhibitors, retest, confirmation, biochemical, fluorescence, HEK293T membranes; shares compounds with DAGLB inh; HEK293T DAGLB membrane lysate, EnzChek fluorogenic substrate; inhibition, % at 5.17 µM; 190 tested, 73% active; AID 504445, 2011;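 active means mean inhibition over triplicate wells above a set limit taken from the primary lipase screen, cut at about 34% in these data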;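 further: 0% = DAGLB with DMSO and 100% = wells lacking DAGLB enzyme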
HTRA1 inh conf: HTRA1 protease inhibitors, retest, confirmation, biochemical, fluorescence polarization; shares compounds with HTRA1 inh; recombinant HTRA1, FP-rhodamine activity-based probe; inhibition, % at 5.96 µM; 1,600 tested, 66% active; AID 540248, 2011;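 active means mean inhibition over three repeats above a set limit taken from the earlier primary screen, cut at about 37% in these data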;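 further: 0% = HTRA1 with DMSO and 100% = wells lacking HTRA1; inhibitors block probe binding so polarization drops and inhibition rises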
* marks the source's active call; other numbers are inactive results; x = no result given.

SMILES	PAFAH1B3 FP inh	pPAFAH FP inh	DAGLB inh	PAFAH2 FP inh	PAFAH1B2 FP inh	HTRA1 inh	PAFAH1B3 conf FP	HTRA1 inh conf	others
COc1cccc(C(=O)NCCS(=O)(=O)N2CCCC(C)C2)c1 (stereo not given)	x	x	-1.4	x	x	9.7	x	x
CC(C)C1Nc2ccc(C(=O)O)cc2C2C=CCC21 (stereo not given)	29.1*	22.9	1.6	25.6	11.8	24.2	16.3	x
CCOc1ccc(-n2cc(-c3ccccc3)c3c(=O)[nH]cnc32)cc1	5.7	15.7	0.4	-0.4	2.3	-21.7	x	x
Oc1ccc(Cl)cc1CNc1cccc2cccnc12	28.3*	20.5	4.2	-3.4	17.4	49.0*	5.5	11.2
CC1(C)CC[C@]2(CO)[C@@H](O)C[C@]3(C)C(=CCC4[C@@]5(C)CC[C@H](O)C(C)(C)C5CC[C@]43C)[C@@H]2C1 (stereo not given in full)	x	-2.9	x	x	x	x	x	x
Cc1ccc(CNc2ccc(O)cc2)cc1	39.0*	x	5.0	22.1	17.7	60.4*	9.5	27.3
Cc1cnc(NC(=O)Cc2ccc(C)c(C)c2)s1	6.3	1.2	1.1	-0.2	3.4	-14.3	x	x
COc1ccccc1CNC(=O)c1sccc1-c1ccccc1	-0.6	10.8	-6.6	8.8	8.0	-15.2	x	x
Cc1ccc(C(=O)N(C)CCOc2ccccc2)cc1S(=O)(=O)N1CCOCC1	4.2	-0.8	-0.5	-3.9	3.9	2.1	x	x
COCCNC(=O)C1(C)Oc2ccccc2NC1=O (stereo not given)	-3.4	3.3	-2.8	-12.5	0.2	5.1	x	x
O=C1NC(c2ccccc2)=N/C1=C/c1ccco1	5.0	12.2	0.3	-0.8	-0.4	1.0	x	x
CCOC(=O)c1c(NC(=O)COC(=O)CCOc2ccc(C)cc2)sc(C(=O)N(C)C)c1C	-2.6	16.3	-13.6	5.8	3.6	-22.6	x	x
COc1cc(C2Nc3cccc4cccc(c34)N2)cc(OC)c1O	34.8*	6.5	7.5	22.6	13.3	38.5*	10.8	35.3
CCn1c(SCC(=O)Nc2cccc(NC(C)=O)c2)nnc1-c1ccco1	-6.0	-2.3	-2.6	-4.1	2.5	-5.7	x	x
O=Cc1ccc(O)c2ncccc12	29.3*	x	5.7	10.2	10.4	36.4*	25.0	60.0*
CCc1ccc(N2C(=O)Cc3c2nc(N)c(C#N)c3N)cc1	4.0	10.6	5.5	0.5	9.2	6.7	x	x
CC(C)NC(=O)Nc1ccc2c(c1)C(=O)N([C@H](C)CO)C[C@H](C)[C@@H](CN(C)Cc1ccc(C(F)(F)F)cc1)OCCCC[C@H](C)O2	x	x	-4.7	x	x	-6.5	x	x
COc1cccc(NC(=O)c2ccco2)c1	-1.6	3.5	1.6	0.5	-1.5	-2.3	x	x
COc1ccc(-c2csc3nc(-c4ccccc4OC)oc(=O)c23)cc1	-16.4	-7.3	42.6*	-6.2	-8.9	-83.9	x	x	DAGLB confirm=40.7*
N#CC1=C(N)Oc2cc(N)ccc2C1c1ccsc1 (stereo not given)	7.0	14.9	-1.8	2.2	1.4	7.8	x	x
CN(C)c1ccc(NC2=C(Cl)C(=O)c3ccccc3C2=O)cc1	39.0*	15.5	21.6	14.9	24.1	62.6*	22.9	58.5*
Cc1cc(N=Nc2ccccc2C(=O)O)c(C)c(C)c1O	2.6	18.8	35.3*	8.1	-0.7	9.8	x	x	DAGLB confirm=48.3*
COc1cc(NCCCC(C)N)c2ncccc2c1 (stereo not given)	53.1*	x	-4.4	24.1	18.3	61.6*	7.5	11.7
O=C1C(Cl)=C(Nc2ccc3cn[nH]c3c2)C(=O)c2ccccc21	38.2*	11.1	13.4	18.8	15.0	46.8*	27.3*	74.8*
FC(F)(F)C1=Nc2cccc3cccc(c23)N1	35.3*	x	12.5	-2.0	18.8	39.0*	40.2*	85.0*
SMILES	PAFAH1B3 FP inh	pPAFAH FP inh	DAGLB inh	PAFAH2 FP inh	PAFAH1B2 FP inh	HTRA1 inh	PAFAH1B3 conf FP	HTRA1 inh conf	others
COc1cc(NCCCCCCN)c2ncccc2c1OC	56.7*	x	-1.1	10.5	13.7	37.9*	20.1	39.4*
O=C(NNC(=O)C12CC3CC(CC(C3)C1)C2)c1ccncc1	8.9	0.2	0.7	-11.0	9.1	-0.5	x	x
CCOc1ccc(-n2ccc(=O)c(C(=O)Nc3ccc(S(=O)(=O)Nc4nccs4)cc3)n2)cc1	4.7	17.2	1.6	11.6	5.3	-2.7	x	x
O=C(COC(=O)c1ccc([N+](=O)[O-])s1)Nc1ncc(C(F)(F)F)cc1Cl	30.4*	13.6	5.2	25.1	11.0	37.7*	10.1	63.1*
Cc1nc(S/C(=C\c2ccc(-c3ccc(C(=O)O)c(Cl)c3)o2)C(=O)O)n[nH]1	41.7*	x	2.1	29.1	14.7	5.5	27.0*	x
CCOc1ccc(S(=O)(=O)Nc2cccc(C(=O)NCC(c3ccco3)N3CCCC3)c2)cc1 (stereo not given)	8.9	1.4	1.2	1.9	5.3	-0.6	x	x
COc1ccc(/C=N/NC(=O)c2cc(O)c(O)c(O)c2)cc1Cn1cc([N+](=O)[O-])cn1	39.4*	x	4.7	15.1	6.6	71.6*	8.1	82.1*
CC(C)n1cnc2c(NCc3ccccc3)cc(N[C@H](C)CO)cc21	42.6*	9.7	-4.1	18.5	12.3	44.8*	35.1*	33.3
CCC(CC)NC(=O)CN1CCN(S(=O)(=O)c2ccc(Br)s2)CC1	3.0	x	-3.4	0.1	15.1	1.1	x	x
O=C1C=C(Nc2ccccc2)c2ccccc2C1=O	61.5*	x	4.4	6.8	8.8	2.0	30.2*	x
CN(Cc1cccc(F)c1)C(=O)CNS(=O)(=O)c1ccc2ccccc2c1	5.7	5.9	-1.1	-9.4	5.3	4.1	x	x
Nc1cccc2c1C(=O)c1ccc(Cl)cc1C2=O	-6.4	x	37.9*	-0.8	-1.4	29.9	x	x	DAGLB confirm=40.2*
COC(=O)C1(C(C[N+](=O)[O-])c2ccc(C)cc2)C(=O)NCC1c1ccco1 (stereo not given)	x	2.5	x	x	x	x	x	x
Cc1c(N=C2C=CC(=O)c3ccccc32)c(=O)n(-c2ccccc2)n1C	46.9*	x	1.9	19.0	20.8	36.9*	36.8*	33.5
CCOc1ccccc1/C=C/c1nc2ccccc2[nH]c1=O	27.9*	x	1.2	1.5	5.6	39.7*	6.6	-7.7
C=CCn1c(N)c(C(=O)NCC2CCCO2)c2nc3ccccc3nc21 (stereo not given)	26.4*	10.6	-1.5	-3.3	4.6	1.9	6.5	x

Compound activity (PubChem)
